Laboratory results published in PubChem BioAssay AID777 (Sanford-Burnham Center for Chemical Genomics, 2007).
Screen size: about 96,000 compounds; about 19,000 (20%) were called active.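 How the source made its calls: active means blocking of liver enzyme CYP2C9 beyond about 50% at 5 µM (limit read from the data); inactive means the rest.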 A selection follows.

These compounds were tested against Cytochrome P450 2C9 (Homo sapiens) (UniProt P11712) (assay: blockers of cytochrome P450 2C9 activity – biochemical, luminescence, ADME assay, primary screen (AID 777)). Conditions: CYP2C9 Supersomes, luciferin-H conversion, at 5 µM, hits give high values.
Sequence of Cytochrome P450 2C9 (Homo sapiens) (P11712 whole entry, looked up): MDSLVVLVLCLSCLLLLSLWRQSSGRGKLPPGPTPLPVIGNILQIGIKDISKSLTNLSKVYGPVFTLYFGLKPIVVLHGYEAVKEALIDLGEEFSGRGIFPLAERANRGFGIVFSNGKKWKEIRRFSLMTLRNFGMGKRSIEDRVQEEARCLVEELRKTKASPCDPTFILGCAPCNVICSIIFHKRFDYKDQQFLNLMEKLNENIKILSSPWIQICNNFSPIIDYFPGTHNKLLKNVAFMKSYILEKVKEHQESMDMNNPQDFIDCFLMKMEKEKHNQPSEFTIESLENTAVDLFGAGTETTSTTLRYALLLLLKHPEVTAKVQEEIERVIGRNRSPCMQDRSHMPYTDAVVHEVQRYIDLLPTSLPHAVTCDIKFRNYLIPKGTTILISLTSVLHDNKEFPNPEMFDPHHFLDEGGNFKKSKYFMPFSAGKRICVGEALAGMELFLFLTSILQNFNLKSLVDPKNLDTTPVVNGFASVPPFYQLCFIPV
`Cc1ccc(S(=O)(=O)NCC(=O)N2CCN(c3ccccn3)CC2)cc1` was tested, and the inhibition was 5.3% (inactive). `CCCCCC(=O)Nc1ccc2oc(-c3ccncc3)nc2c1` was tested, and the inhibition was 75.3% (active). For `COC(=O)COc1ccc2oc(=O)cc(C)c2c1`, the inhibition was -9.3% (inactive). In the case of `Cc1noc(C)c1S(=O)(=O)N1CCCC(C(=O)Nc2nccs2)C1` (stereo unspecified), the inhibition is reported as 56.5% (active). `COc1cccc(/C=N\Nc2nncc(-c3ccccc3)n2)c1` was tested, and the inhibition was 5.6% (inactive). `CCOC(=O)CSc1nnc(NC(=O)c2cccc(S(=O)(=O)N3CCCC3)c2)s1` was tested, and the inhibition was 14.4% (inactive). With `COCCNC(=O)COc1ccccc1C` the inhibition was 4.4% (inactive). `COCCOC(=O)c1sc(=S)n(CCOC)c1N` was tested, and the inhibition was 1% (inactive). `CCOc1ccccc1NC(=O)CCc1ccc(C)o1` was tested, and the inhibition was -185% (inactive). `CCc1cc(=O)oc2cc(C)cc(OC(C)C(=O)O)c12` (stereo unspecified) was tested, and the inhibition was -7.1% (inactive). With `CSc1ccccc1NC(=O)c1cc(C2CC2)on1` the inhibition was -144% (inactive). In the case of `Cc1ccc(CCN2CC(C(=O)O)CC2=O)cc1` (stereo unspecified), the inhibition is reported as 53.7% (active). In the case of `O=C(Nc1cc(N2CCOCC2)ncn1)NC1(C(F)(F)F)Oc2ccc(Cl)cc2O1` (stereo unspecified), the inhibition is reported as 21.6% (inactive). With `CC1COC2C(O1)N(S(C)(=O)=O)CCN2S(C)(=O)=O` (stereo unspecified) the inhibition was -18.1% (inactive). In the case of `Cc1ccc(N2CCN(C3=NC(=O)/C(=C\c4cccs4)S3)CC2)cc1`, the inhibition is reported as -127% (inactive). For `O=C(c1ccc2c(c1)OCCO2)C1CCN(S(=O)(=O)c2cccc(F)c2)CC1`, the inhibition was -18.3% (inactive). In the case of `COc1ccc(Nc2ncc(C(=O)N3CCN(c4ccccc4OC)CC3)c3ccccc23)cc1`, the inhibition is reported as 65.9% (active). For `N#Cc1ccccc1-n1c(N)c(C(=O)N2CCCC2)sc1=S`, the inhibition was 69.3% (active). For `O=C(NCc1ccco1)c1sc2cccc(F)c2c1Cl`, the inhibition was -26.6% (inactive). `COCCCNC(=O)CN1CCN(Cc2ccccc2Cl)C1=O` was tested, and the inhibition was -16.9% (inactive). In the case of `Cn1c(=O)cc(OCCCC(=O)N2CCN(c3ccccn3)CC2)c2ccccc21`, the inhibition is reported as 30.3% (inactive). With `CCN(CC)C(=O)C1CCC(C)(C(=O)O)C1(C)C` (stereo unspecified) the inhibition was -7.9% (inactive). `Cc1cccc(N2CCN(Cc3c(C)n(C)n(-c4ccccc4)c3=O)CC2)c1C` was tested, and the inhibition was -16.5% (inactive). With `Fc1ccc(N2CCN(Cc3cnc(Oc4ccc(Br)cc4)s3)CC2)cc1` the inhibition was 19.7% (inactive). `S=C(NCc1ccc(Cl)cc1)NC12CC3CC(CC(C3)C1)C2` was tested, and the inhibition was 49.3% (inactive). `COc1ccc(CCn2c(NCCCN3CCOCC3)nc3c2c(=O)[nH]c(=O)n3C)cc1` was tested, and the inhibition was 16.8% (inactive).
